Our source for the activation and Potency values is PubChem BioAssay (NCATS).

Inconclusive results are not listed. Values without a mark were called inactive. Active and inactive are the calls of the source. Calls come from the whole dose curve; as a rule, active = well fitted activation curve with a large enough effect; inconclusive = small, poorly fitted or top-dose-only effect; inactive = no such curve, though single readings can be large or run the other way.
Potency is the fitted concentration of half-maximal effect.

Chain of Cellular tumor antigen p53 (Homo sapiens) (P04637 whole entry, looked up): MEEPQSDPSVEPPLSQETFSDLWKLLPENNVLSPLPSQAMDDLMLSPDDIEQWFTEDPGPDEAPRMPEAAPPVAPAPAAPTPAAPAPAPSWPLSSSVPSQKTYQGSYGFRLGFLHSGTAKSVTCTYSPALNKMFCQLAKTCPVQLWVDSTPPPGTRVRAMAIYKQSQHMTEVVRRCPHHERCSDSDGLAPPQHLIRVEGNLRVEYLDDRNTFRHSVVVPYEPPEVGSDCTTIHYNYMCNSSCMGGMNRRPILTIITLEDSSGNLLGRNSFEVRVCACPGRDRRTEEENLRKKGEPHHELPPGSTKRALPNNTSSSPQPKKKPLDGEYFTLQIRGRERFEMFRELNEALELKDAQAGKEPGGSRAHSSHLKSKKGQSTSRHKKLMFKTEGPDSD

For the test, the target named is Cellular tumor antigen p53 (Homo sapiens) (UniProt P04637). The test can be described thus: Primary qHTS for small molecule compounds that upregulate eGFP-tagged delta133p53alpha (in N-terminal) cells. (AID 2060322).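 For activation: series mostly up to about 56 µM; 0% = DMSO vehicle and 100% = reference activator.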 Note: nearly all actives have a fitted effect of over 75% in size. The note with it: NCI-H358 eGFP-delta133p53alpha fluorescence, 24 h; activation: active compounds read high. The gist of the method:
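NCI-H358 cells pre-induced 24 h with 10 ng/ml doxycycline to express N-terminal eGFP-delta133p53alpha, then dosed 24 h at 37C without doxycycline; fixed, Hoechst-stained, GFP intensity by laser scanning cytometry, normalized to DMSO (0%) and 57.5 uM 5-azacytidine (100%).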
`C[N+]1(C)CCCC(OC(=O)C(O)(c2ccccc2)c2ccccc2)C1` (configuration not stated): the activation was -37.9%. Still for that read-out and setting: the same measure for `CC(C)COC(=O)c1ccc(N)cc1`: 2.82%; for `c1ccc2c(CC3=NCCN3)cccc2c1`: -10%; for `N#C/C(=C1/SC[C@@H](c2ccc(Cl)cc2Cl)S1)n1ccnc1`: -25.9%. Still for that read-out and setting: next, `CNC(=O)[C@H](CC1=CN=C2C=CCC=C12)NC(=O)[C@@H](CC(=O)NO)CC(C)C`: 3.1%.

For `CC(C)Nc1cccnc1N1CCN(C(=O)c2cc3cc(NS(C)(=O)=O)ccc3[nH]2)CC1`, the activation is -10.7%. The same measure, in the same setting: the same measure for `O=C(O)c1ccccc1Nc1cccc(C(F)(F)F)c1`: -19.8%; for `O=C(c1ccco1)N1CCNCC1`: -10.9%; for `C#C[C@]1(O)CC[C@H]2[C@@H]3CCC4=CC(=O)CC[C@@H]4[C@H]3CC[C@@]21C`: 7.34%. Same read-out and setting: next, `CCN(CC)CCNC(=O)COc1ccc(Cl)cc1`: 19.2%; `CCCCc1nc(Cl)c(CO)n1Cc1ccc(-c2ccccc2-c2nn[nH]n2)cc1`: -19.2%. For `CCN(CC)CCNC(=O)c1cc(Br)c(N)cc1OC`, the activation was 13%.

Consider `CC(=O)[C@@]1(O)CC[C@H]2[C@@H]3C[C@H](C)C4=CC(=O)CC[C@]4(C)[C@H]3CC[C@@]21C`, for which the activation is -5.86%. On to `N=C1N=C(N)c2cc3ccccc3cc21`, for which the Potency was 35.5 µM (active). As for `O=C1O[C@H]([C@@H](O)CO)C(O)=C1O`, the activation was -9.6%. With `CC(=O)NC(=O)c1ccccc1O`, the activation was 1.69%. Consider `CCOC(=O)N1CCN([N+]([O-])=NOc2ccc([N+](=O)[O-])cc2[N+](=O)[O-])CC1`, for which the activation was 8.17%.
